Compound activity: PubChem BioAssay, several laboratories
YopH inh: inhibitors of Yersinia enterocolitica YopH tyrosine phosphatase; fluorescence Ex485/Em525; inhibition, % (no concentration beside the values); hit rate 0.16% among 140,000; AID 898; in the data active = inhibition above about 50%
RmlC RmlD mix: mixture blocks RmlC and RmlD coupled enzyme activity | RmlC/RmlD coupled enzyme inhibition, 384-well mixture HTS | inhibition, % at 5.5 µM | hit rate 0.39% among 110,000 | AID 1532; in the data active = inhibition above about 30%, passing the limit was not always enough
RmlCD fluor art: counter-screen for RmlC/RmlD inhibitors: fluorescence artifact. shares compounds with RmlC RmlD mix. RmlC/RmlD assay fluorescence artifact counter-screen. calls only. hit rate 96% among 360; call rule not given here;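 also: compound alone with no enzyme and no substrates present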
* = called active by the depositor; i = inactive; x = no result shown; + = active, no number. An excerpt weighted towards active compounds, which were near 0.44% of everything screened.

SMILES | YopH inh | RmlC RmlD mix | RmlCD fluor art
COc1cc(CNCc2ccccn2)ccc1OCc1cccc(Cl)c1 | -28 | -18 | x
CCCNc1cc(C)c(C#N)c2nc3ccccc3n12 | -11 | 55 | x
N#Cc1c(N)n(CCNC(=O)c2cccs2)c2nc3ccccc3nc12 | 54* | 37* | +
O=C(c1ccccc1)c1coc2ccc(O)c(Cl)c12 | -49 | -10 | x
COc1ccc(-c2c(C(C)=O)c(C)nc3sc4c(=N)n(N)cnc4c23)cc1 | -20 | x | x
O=C(NCCc1csc(-c2ccc(C(F)(F)F)cc2)n1)c1cccs1 | -32 | -21 | x
COc1cccc(-n2nnnc2SCC(=O)c2ccc(NC(C)=O)cc2)c1 | -46 | 23 | x
Cc1ccc2nc3c(cc(C(=O)NCC4CCCO4)c(=N)n3CCCOC(C)C)c(=O)n2c1 (stereo unspecified) | -39 | 126* | +
O=C(O)c1cc(-c2ccccc2)nc2ccccc12 | -27 | 4 | x
C=CCOc1ccc(C2OC34CCCCC3C(C#N)(C#N)C2(C#N)C(=N)O4)cc1 (stereo unspecified) | -19 | 60* | +
COC(=O)Cc1c(C)c2ccc(OC(=O)c3ccco3)cc2oc1=O | -41 | + | +
Cc1c(-c2ccccc2)oc2c(C(=O)N3CCN(c4ccc([N+](=O)[O-])cc4)CC3)cccc2c1=O | -29 | x | x
COc1cc(-c2cc(C(=O)O)c3cc4c(cc3n2)OCCO4)cc(OC)c1OC | -17 | 6 | x
COc1cc2c(C#N)c(N3CCCC3)nc(N)c2c(N)n1 | x | 6 | x
COc1ccc(C(=O)Nc2ccc(Cl)cc2C(=O)N2CCCC(C)C2)cc1 (stereo unspecified) | -20 | 7 | x
COc1cccc(OCCc2c(C)n[nH]c2C)c1 | -20 | 9 | x
Cc1cc(C)cc(N=Cc2ccc([N+](=O)[O-])s2)c1 | 86* | x | x
CC1CCCN(CCCNC(=O)c2coc3nc4ccccc4nc23)C1 (stereo unspecified) | 11 | 140* | +
O=C(NCCCn1ccnc1)c1cc2cc([N+](=O)[O-])ccc2oc1=O | -31 | x | x
CCn1c2ccccc2c2nnc(SCCCn3c(=O)[nH]c4ccccc43)nc21 | -53 | 82* | i
O=C(Nc1sc2c(c1C(=O)NC1CC1)CCCCCC2)c1ccco1 | -12 | + | +
O=C1N[C@@H](Cc2cn(S(=O)(=O)c3ccc([N+](=O)[O-])cc3)c3ccccc23)C(=O)N[C@H]1Cc1ccccc1 | x | -4 | x
O=C(NC1CCCCC1)c1cccc(COCC(F)(F)F)c1 | -2 | 8 | x
Cc1c(Cc2ccccc2)c(=O)oc2cc(OC(=O)c3ccccc3)ccc12 | -40 | -13 | x
CCCOc1ccc(NC(=O)OC2CCN(C)CC2)cc1 | -22 | x | x
SMILES | YopH inh | RmlC RmlD mix | RmlCD fluor art
COC(=O)c1ccc(-c2sc3nc(N4CCOCC4)c4c(c3c2N)CCCC4)o1 | -2 | 116* | +
CCOc1ccc(-c2cc(C(=O)O)c3ccccc3n2)cc1 | -28 | 32* | +
Cc1c(C)c2cc(Cl)c(O)c(CN3CCCCC3)c2oc1=O | -9 | 90* | +
Fc1ccc(-c2csc3[n+]2CCS3)cc1 | -9 | 4 | x
Nc1ccc(Nc2ccccc2N)cc1 | 51* | 20 | x
Cc1ccccc1-n1c(-c2ccc(Cl)cc2)cnc1SCC(=O)NC1CCS(=O)(=O)C1 (stereo unspecified) | 5 | x | x
O=c1nc(Nc2ccccc2)sc2ccc([N+](=O)[O-])cc12 | -33 | x | x
CC(C)OC(=O)CC(=O)CSc1nc2c(c(-c3cccs3)c1C#N)CCC2 | -42 | x | x
CN1CCN(NC(=O)c2ccc(F)cc2)CC1 | -7 | x | x
CSc1ccc(/C=C(/NC(=O)c2ccc(C)cc2)C(=O)Nc2cccc(F)c2)cc1 | -26 | x | x
COC(=O)C1(O)CC(C(C)C)=NN1C(=O)c1ccccc1 (stereo unspecified) | -23 | x | x
COc1ccc(-c2c[n+]3c(n2-c2ccccc2)CCCCC3)cc1 | -26 | x | x
CC(=O)c1ccc(N2CCN(C(C)C(=O)NC3CCCc4ccccc43)CC2)cc1 (stereo unspecified) | -13 | x | x
Cn1nc(C(=O)NCc2ccccn2)c2ccccc2c1=O | -46 | -8 | x
CCc1ccc(C2CC(=O)N3CN(c4ccccc4)CSC3=C2C#N)cc1 (stereo unspecified) | -21 | -6 | x
C[C@H](NC(=O)c1nc[nH]c1C(=O)N[C@@H](CCCCNC(=O)OC(C)(C)C)C(=O)OC(C)(C)C)c1ccccc1 | x | 2 | x
CN(C)CCCNS(=O)(=O)c1cc(Cl)ccc1Cl | -3 | 2 | x
Cc1ccccc1C(=O)NC1CCN(C(=O)N(c2ccccc2)c2ccccc2)CC1 | -58 | 2 | x
O=C1CCCCC1c1cccc2ccccc12 (stereo unspecified) | -27 | x | x
COc1ccc2cc(-c3cc(C(=O)OCC(=O)NC4CCS(=O)(=O)C4)c4ccccc4n3)ccc2c1 (stereo unspecified) | 97* | x | x
